# According to PubChem BioAssay (Tox21):
# Results filed as inconclusive are left out. A call without a number means that no potency is given here. Activity calls are given as the source filed them. Unless noted, calls come from the whole dose curve; as a rule, active = well fitted curve in the direction sought with a large enough effect in the repeat runs; inconclusive = weak or mixed curves; inactive = no such curve, though single readings can be large; an effect the other way counts as inactive or inconclusive.
# Key:
# [1] = qHTS assay to identify small molecule antagonists of the vitamin D receptor (VDR) signaling pathway - cell viability counter screen (AID 743225); note: nearly all actives have a fitted effect of over 50% in size
# In short: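 HEK293T VDR-bla; cpd + 1a,25-(OH)2D3 3 nM final, 16 h 37C/5% CO2; B/G FRET substrate 2 h RT; then CellTiter-Glo 30 min RT, luminescence.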
# [2] = qHTS assay to identify small molecule agonists of the NFkB signaling pathway (AID 1159509; active = well fitted curve in the direction sought with a large enough effect in the signal ratio in the repeat runs, not every such curve was filed as active; the % refers to the signal ratio; note: series mostly up to about 61 µM)
# In short: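 Readout: FRET fluorescence, 405 nm excitation, 460/530 nm emission; beta-lactamase expression disrupts FRET. Cells: ME-180 stably carrying NF-kB-driven bla reporter. Compound exposure 5 hr, 37 C, 5% CO2.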
# [3] = qHTS assay to identify small molecule agonists of the NFkB signaling pathway - cell viability counter screen (AID 1159515; calls by dose curve; note: series mostly up to about 61 µM; nearly all actives have a fitted effect of over 55% in size)
# In short: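 Tox21 library compounds were tested for cytotoxicity against NFkB-bla ME-180 cells during a 5 hr exposure at 37 C. CellTiter-Glo luminescence served as the viability read-out.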
# [4] = qHTS assay to identify small molecule agonists of the endoplasmic reticulum stress response signaling pathway - cell viability counter screen (AID 1159517; calls by dose curve; note: nearly all actives have a fitted effect of over 50% in size; note: potency is the fitted concentration of half-maximal effect)
# In short: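 Cytotoxicity of test compounds toward ESRE-bla HeLa cells was assessed after 5 hr exposure. The luminescent CellTiter-Glo signal was measured 30 min after reagent addition.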
# [5] = qHTS assay to identify small molecule antagonists of the retinoid-related orphan receptor gamma (ROR-gamma) signaling pathway - cell viability counter screen (AID 1159520); note: nearly all actives have a fitted effect of over 50% in size; note: potency is the fitted concentration of half-maximal effect
# In short: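 Tet-on ROR gamma CHO cells (1,000/well) were plated 4 hr, given compounds in DMSO for 2 hr at 37 C, then induced with 1 uM final doxycycline for 16 hr. Viability was read as ATP by CellTiter-Glo luminescence after 30 min.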
# [6] = qHTS assay to identify small molecule agonists of the RXR signaling pathway - cell viability counter screen (AID 1159529); note: nearly all actives have a fitted effect of over 50% in size; note: potency is the fitted concentration of half-maximal effect
# In short: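 Steps: seed RXR-alpha-UAS-bla HEK 293T cells in assay medium containing 2% charcoal-stripped FBS; incubate 5 hr; add compounds in DMSO; incubate 16 hr at 37 C; after the bla read, add CellTiter-Glo and read luminescence at 30 min.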
# [7] = qHTS assay to identify small molecule antagonists of the retinoic acid receptor (RAR) signaling pathway (AID 1159552; note: nearly all actives have a fitted effect of over 50% in size; note: potency is the fitted concentration of half-maximal effect)
# In short: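 Retinol at 1 uM final stimulated RARE-luciferase expression in C3RL4 cells exposed to test compounds for 6 hr at 37 C. Reduced luminescence, read 30 min after detection reagent, indicated pathway antagonism.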
# [8] = qHTS assay to identify small molecule agonists of the retinoic acid receptor (RAR) signaling pathway (AID 1159553)
# In short: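 In this cell-based screen, 1,000 C3RL4 cells per well were cultured overnight, dosed with test chemicals in DMSO for 6 hr, and assessed for RARE luciferase luminescence.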
# [9] = qHTS assay to identify small molecule agonists of the endoplasmic reticulum stress response signaling pathway (AID 1159516; active = well fitted activation curve with a large enough effect in the signal ratio in the repeat runs, not every such curve was filed as active; the % refers to the signal ratio)
# In short: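 Fluorescence at 460 and 530 nm (405 nm excitation) reports beta-lactamase from an ER stress response element in HeLa cells treated 5 hr at 37 C.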
# [10] = target: Nuclear receptor ROR-gamma (Homo sapiens) (UniProt P51449); assay: qHTS assay to identify small molecule antagonists of the retinoid-related orphan receptor gamma (ROR-gamma) signaling pathway (AID 1159521; note: nearly all actives have a fitted effect of over 50% in size; note: potency is the fitted concentration of half-maximal effect)
# In short: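 Cells were plated, rested 4 h at 37 C, exposed to compounds for 2 h, then given 1 uM final doxycycline hyclate to induce RORγ expression. After 16 h, ONE-Glo luminescence from the ROR response element reporter was measured.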
# [11] = qHTS assay to identify small molecule agonists of the AP-1 signaling pathway - cell viability counter screen (AID 1159525; calls by dose curve; note: nearly all actives have a fitted effect of over 55% in size)
# In short: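 Each titration point was normalised to DMSO and tetra n-octyl ammonium bromide controls. The read was Cell Titer Glo luminescence after 30 min at RT, following 5 h compound exposure of ME-180 AP-1-bla cells at 37 °C.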
# [12] = qHTS assay to identify small molecule agonists of the AP-1 signaling pathway (AID 1159526; calls by dose curve)
# [13] = target: Retinoic acid receptor RXR-alpha (Homo sapiens) (UniProt P19793); assay: qHTS assay to identify small molecule agonists of the RXR signaling pathway (AID 1159527; calls by dose curve; note: nearly all actives have a fitted effect of over 35% in size)
# In short: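 Cells plated at 2,000/well, rested 5 hr at 37 C, pin-dosed with DMSO compound solutions, incubated 16 hr, then loaded with B/G FRET substrate for 2 hr at RT before dual-emission fluorescence reading.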
# [14] = qHTS assay to identify small molecule antagonists of the retinoid acid receptor (RAR) signaling pathway - cell viability counter screen (AID 1159551); note: nearly all actives have a fitted effect of over 35% in size; note: potency is the fitted concentration of half-maximal effect
# In short: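 In this counter screen, the RARE-luciferase line C3RL4 was exposed for 6 h at 37 C and 5% CO2 to compounds with retinol at 1 uM final. Cellular ATP, read by luminescence, served as the viability measure.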
# [15] = qHTS assay to identify small molecule antagonists of the estrogen related receptor (ERR) signaling pathway - cell viability counter screen (AID 1224818); note: series mostly up to about 46 µM
# In short: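 Viability of ERR cells, CellTiter-Fluor fluorescence; 17.5 h compound exposure at 37 C, DMSO vehicle; 30 min reagent incubation at 37 C/5% CO2.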
# [16] = qHTS assay to identify small molecule agonists of the estrogen related receptor (ERR) signaling pathway (AID 1224820)
# In short: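 Luminescence readout (One-Glo, 30 min RT) from NTP-supplied ERR cell line exposed to compounds for 18 h at 37 C. Cells seeded 2,000 per well and pre-incubated 6 h before pin-tool compound transfer.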
# [17] = qHTS assay to identify small molecule antagonists of the estrogen related receptor signaling pathway with the pleiotropic PPARgamma coactivator (PGC) cell viability counter screen (AID 1224822; note: series mostly up to about 46 µM)
# In short: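 17.5 h compound treatment of PGC/ERR cells at 37 C; readout CellTiter-Fluor fluorescence; run alongside the PGC/ERR antagonist screen to flag cytotoxic compounds.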
# [18] = qHTS assay to identify small molecule agonists of the estrogen related receptor signaling pathway with the pleiotropic PPARgamma coactivator (PGC) (AID 1224823)
# In short: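 Luminescence readout (One-Glo, 30 min RT) from PGC/ERR cell line treated 18 h at 37 C with pin-tool-delivered DMSO compound solutions; cells plated 6 h before dosing. Quantitative HTS format.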
# [19] = qHTS assay to identify small molecule antagonists of the estrogen related receptor (ERR) signaling pathway (AID 1224819)
# In short: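 Seed ERR cells 2,000/well; rest 6 h at 37 C/5% CO2; pin compounds in DMSO; incubate 18 h at 37 C; add One-Glo; wait 30 min at room temperature; measure luminescence.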
# [20] = system: estrogen-related receptor alpha (ERRalpha) with PGC-1alpha coactivator, human; assay: qHTS assay to identify small molecule antagonists of the estrogen related receptor signaling pathway with the pleiotropic PPARgamma coactivator (PGC) (AID 1224821; calls by dose curve)
# In short: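 PGC/ERR reporter cells; 6 h pre-incubation 37 C/5% CO2; pin-tool compound in DMSO, 18 h 37 C; One-Glo added, 30 min RT; luminescence read. qHTS antagonist mode.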
# Chain of Retinoic acid receptor RXR-alpha (Homo sapiens) (P19793 whole entry, looked up): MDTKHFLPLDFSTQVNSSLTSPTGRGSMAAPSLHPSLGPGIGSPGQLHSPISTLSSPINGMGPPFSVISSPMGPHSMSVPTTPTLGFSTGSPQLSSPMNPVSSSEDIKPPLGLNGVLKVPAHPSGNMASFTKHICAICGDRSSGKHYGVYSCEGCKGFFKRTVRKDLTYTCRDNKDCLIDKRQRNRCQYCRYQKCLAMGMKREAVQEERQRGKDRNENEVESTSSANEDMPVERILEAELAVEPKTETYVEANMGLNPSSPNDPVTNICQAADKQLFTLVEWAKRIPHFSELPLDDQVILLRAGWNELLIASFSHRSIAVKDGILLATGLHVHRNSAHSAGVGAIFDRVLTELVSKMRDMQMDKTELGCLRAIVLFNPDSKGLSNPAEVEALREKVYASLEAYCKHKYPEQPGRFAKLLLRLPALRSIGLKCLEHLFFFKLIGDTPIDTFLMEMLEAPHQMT
Structure (SMILES),Potency [1],outcome [2],Potency [3],Potency [4],Potency [5],Potency [6],Potency [7],Potency [8],outcome [9],Potency [10],Potency [11],outcome [12],Potency [13],Potency [14],outcome [15],outcome [16],Potency [17],outcome [18],outcome [19],Potency [20]
II,inactive,inactive,inactive,inactive,30.6 µM (active),6.92 µM (active),68.6 µM (active),inactive,,,,,,,,,,,,
CC(=O)NC1CCSC1=O (stereo not given),inactive,inactive,,inactive,inactive,inactive,inactive,inactive,inactive,inactive,inactive,inactive,inactive,inactive,,,,,,
CC(C)(Cl)[N+](=O)[O-],inactive,inactive,inactive,,inactive,inactive,inactive,inactive,,inactive,inactive,inactive,inactive,inactive,,,,,,
CC(C)(C)c1cc([N+](=O)[O-])cc([N+](=O)[O-])c1O,,inactive,inactive,inactive,,inactive,,,,6.09 µM (active),inactive,,,inactive,,,,,,
CCCN(CCC)c1c([N+](=O)[O-])cc(S(C)(=O)=O)cc1[N+](=O)[O-],inactive,inactive,inactive,inactive,inactive,,,inactive,,,inactive,inactive,,inactive,,,,,,
CC(O)(CS(=O)(=O)c1ccc(F)cc1)C(=O)Nc1ccc(C#N)c(C(F)(F)F)c1 (stereo not given),,inactive,inactive,inactive,inactive,22.7 µM (active),inactive,inactive,,,inactive,inactive,,inactive,inactive,inactive,inactive,inactive,,
Clc1cc(C(Cl)(Cl)Cl)cnc1Cl,inactive,inactive,inactive,11 µM (active),,inactive,inactive,,,inactive,inactive,inactive,inactive,inactive,,,,,,
CCOP(O)OCC,,inactive,,inactive,inactive,,inactive,inactive,inactive,inactive,inactive,inactive,,inactive,,,,,,
c1ccc(CN2CCNCC2)cc1,inactive,inactive,inactive,inactive,inactive,inactive,inactive,,,,inactive,inactive,inactive,inactive,,,,,,
O=C(CBr)c1ccccc1,inactive,inactive,,inactive,inactive,,inactive,,inactive,inactive,inactive,,inactive,inactive,,,,,,
CS/C(C)=N/OC(=O)N(C)SN(C)C(=O)O/N=C(\C)SC,inactive,inactive,inactive,inactive,43.3 µM (active),49 µM (active),,,,,inactive,,,,,,,,,
NC(=O)C(Cl)(Cl)Cl,inactive,inactive,,inactive,inactive,inactive,inactive,inactive,inactive,inactive,inactive,inactive,inactive,inactive,,,,,,
Nc1ccc(N=Nc2ccc(-c3ccc(N=Nc4c(S(=O)(=O)O)cc5cc(S(=O)(=O)O)c(N=Nc6ccccc6)c(O)c5c4N)cc3)cc2)c(N)c1,,inactive,inactive,inactive,15.7 µM (active),inactive,inactive,,,,inactive,,,15.7 µM (active),,,,,,
O=C1c2ccccc2C(=O)C1C(=O)C(c1ccccc1)c1ccccc1,inactive,inactive,inactive,,inactive,inactive,inactive,inactive,,,inactive,inactive,,inactive,,,,,,
CCCCOC(=O)c1ccccc1C(=O)OCc1ccccc1,inactive,inactive,,inactive,inactive,inactive,inactive,inactive,inactive,inactive,inactive,inactive,,inactive,inactive,inactive,inactive,inactive,inactive,inactive
O=Cc1ccc(Cl)cc1Cl,,inactive,,inactive,inactive,inactive,inactive,inactive,inactive,inactive,inactive,inactive,inactive,inactive,,,,,,
CNP(=O)(OC)Oc1ccc(C(C)(C)C)cc1Cl (stereo not given),inactive,inactive,inactive,inactive,inactive,,inactive,inactive,,,inactive,inactive,,inactive,,,,,,
N#C/C(N)=C(/N)C#N,,inactive,,inactive,inactive,inactive,inactive,,inactive,inactive,inactive,inactive,inactive,inactive,,,,,,
COc1cc(CC(C)N)cc2c1OCO2 (stereo not given),inactive,inactive,inactive,inactive,,,inactive,inactive,,inactive,inactive,inactive,inactive,inactive,,,,,,
Cn1cc[n+](C)c1 (tested in a mixture with another compound),inactive,inactive,,inactive,inactive,inactive,inactive,inactive,inactive,inactive,inactive,inactive,inactive,inactive,,,,,,
Cc1ccc2ccccc2c1,,inactive,,inactive,inactive,inactive,,,inactive,,inactive,inactive,inactive,inactive,,,,,,
N#Cc1cc(I)c(O)c(I)c1,,inactive,,inactive,inactive,,68.6 µM (active),inactive,inactive,24.3 µM (active),inactive,inactive,,inactive,,,,,,
O=C1C(=O)c2cccc3cccc1c23,inactive,inactive,inactive,inactive,inactive,inactive,,,,,inactive,,,inactive,,,,,,
COc1nn(C(=O)NS(=O)(=O)c2ccccc2OC(F)(F)F)c(=O)n1C,inactive,inactive,inactive,inactive,,inactive,inactive,inactive,,,inactive,inactive,,inactive,,,,,,
